This note sets out measurements from PubChem BioAssay (NCI).

Among the test systems are HCT-15 colon; HT29 colon; SNB-75 CNS; SNB-19 CNS; U251 CNS; PC-3 prostate; SK-MEL-5 melanoma; UACC-62 melanoma; LOX IMVI melanoma; SK-MEL-28 melanoma; SK-MEL-2 melanoma; EKVX NSCLC; SN12C renal; UO-31 renal; TK-10 renal; ACHN renal; CAKI-1 renal; A498 renal; CCRF-CEM leukemia; MOLT-4 leukemia.
Assay in all cases: NCI-60 one-dose screen, 48 h (100 = growth as untreated, 0 = no growth, -100 = all killed)
Holding throughout (conditions): 10 µM unless noted

The panel holds about 83,000 compounds, 20% with a hit somewhere; the sample as a whole holds those more often.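 Compound tested at a single concentration for 48 hours in 96-well plates; a percent growth value below 10 was scored as active.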 A number with no mark means an inactive call. The source made the active and inactive calls.

Turning to `c1ccc(-c2ccc3c(c2)C2(CCNCC2)CN3)cc1`, the growth in the experiment with HCT-15 colon was 99.6%; with HT29 colon, 96.5%; in the experiment with SNB-75 CNS it was 73.8%; with SNB-19 CNS, 101%; in the experiment with U251 CNS, 102%; with PC-3 prostate it was 86.9%. The growth with SK-MEL-5 melanoma was 99.1%; in the experiment on UACC-62 melanoma, 84.6%; in the experiment on LOX IMVI melanoma it was 89.9%; in the experiment on SK-MEL-28 melanoma, 110%; with SK-MEL-2 melanoma it was 93.4%; in the experiment with EKVX NSCLC, 75.9%. In addition, the growth was 98.7% in the experiment with SN12C renal; 66.1% in the experiment on UO-31 renal; 125% in the experiment with TK-10 renal; 93% in the experiment on ACHN renal; 93% with CAKI-1 renal; 104% in the experiment on A498 renal. Besides, the growth in the experiment on CCRF-CEM leukemia was 112%; in the experiment on MOLT-4 leukemia it was 85.7%.
In the case of `CCn1cc(C(=O)O)c(=O)c2cc(F)c(N3CCN(CC(=O)Nc4ccccc4)C(C)C3)c(F)c21` (stereo not given), the growth was 101% with HCT-15 colon; 108% in the experiment on HT29 colon; 86.1% in the experiment on SNB-75 CNS; 99.1% in the experiment on SNB-19 CNS; 102% in the experiment on U251 CNS; 93.2% in the experiment with PC-3 prostate. Further, the growth was 99.2% in the experiment with SK-MEL-5 melanoma; 78.2% in the experiment on UACC-62 melanoma; 88.5% with LOX IMVI melanoma; 97% in the experiment with SK-MEL-28 melanoma; 122% in the experiment with SK-MEL-2 melanoma; 104% in the experiment with EKVX NSCLC. Besides, the growth is 103% with SN12C renal; 76.5% in the experiment on UO-31 renal; 108% with TK-10 renal; 97.8% in the experiment on ACHN renal; 87% with CAKI-1 renal; 73.4% in the experiment on A498 renal. Also, the values for the growth in the experiment with CCRF-CEM leukemia and in the experiment with MOLT-4 leukemia were 96.7% and 107%, respectively.
Take `CN1CCN(c2ccc(NC3=CC(=O)c4ncncc4C3=O)cc2)CC1`: the growth in the experiment with HCT-15 colon was -71.7% (active); in the experiment with HT29 colon, -29% (active); with SNB-75 CNS, -94.7% (active); in the experiment with SNB-19 CNS, -91.9% (active); in the experiment on U251 CNS, -82.3% (active); with PC-3 prostate, -8.86% (active). Also, the growth in the experiment on SK-MEL-5 melanoma is -94% (active); in the experiment with UACC-62 melanoma, -89.8% (active); in the experiment with LOX IMVI melanoma it was -63.8% (active); with SK-MEL-28 melanoma, -75.3% (active); in the experiment with SK-MEL-2 melanoma it was -54% (active); in the experiment with EKVX NSCLC it was -87.1% (active). Moreover, the growth in the experiment with SN12C renal was -75.6% (active); with UO-31 renal, -98.3% (active); in the experiment with TK-10 renal it was -82.3% (active); with ACHN renal, -96.2% (active); with CAKI-1 renal, -96% (active); in the experiment with A498 renal, -36.7% (active). Besides, the growth in the experiment with CCRF-CEM leukemia is 3.21% (active); in the experiment with MOLT-4 leukemia, -28.4% (active).
For `CC1(C)CC[C@]23CC[C@]4(C)[C@H](CC[C@@H]5[C@@]6(C)CCNCC(C)(C)[C@@H]6CC[C@]54C)[C@H]2[C@H]1OC3`, the growth was 54.2% in the experiment with HCT-15 colon; 18.6% in the experiment on HT29 colon; 96.8% in the experiment on SNB-75 CNS; 103% with SNB-19 CNS; 70% with U251 CNS; 65.8% in the experiment on PC-3 prostate. The growth in the experiment on SK-MEL-5 melanoma was 96.2%; with UACC-62 melanoma it was 94.4%; in the experiment on LOX IMVI melanoma, 83.8%; in the experiment on SK-MEL-28 melanoma, 99.9%; in the experiment on SK-MEL-2 melanoma, 99.1%; with EKVX NSCLC it was 109%. Also, the growth was 89.6% with SN12C renal; 99.5% in the experiment on UO-31 renal; 108% in the experiment with TK-10 renal; 106% in the experiment on ACHN renal; 93.9% in the experiment on CAKI-1 renal; 117% with A498 renal. For the same compound, the growth with CCRF-CEM leukemia was 70.8%; in the experiment on MOLT-4 leukemia, 58.7%.
Take `CC(O)CNC(Cc1ccccc1)c1ccc2c(c1)OCO2` (stereo not given): the growth was 104% with HCT-15 colon; 65.5% in the experiment on HT29 colon; 90.2% in the experiment with SNB-75 CNS; 101% in the experiment with SNB-19 CNS; 97.3% with U251 CNS; 65.8% in the experiment on PC-3 prostate. Moreover, the growth in the experiment with SK-MEL-5 melanoma was 100%; with UACC-62 melanoma, 91.4%; with LOX IMVI melanoma, 92.5%; with SK-MEL-28 melanoma, 72.3%; with SK-MEL-2 melanoma it was 65%; in the experiment with EKVX NSCLC it was 96.6%. For the same compound, the growth is 105% in the experiment on SN12C renal; 69.7% in the experiment on UO-31 renal; 82.9% in the experiment on TK-10 renal; 101% with ACHN renal; 93.1% in the experiment with CAKI-1 renal; 89.9% with A498 renal. In addition, the growth was 96.3% in the experiment with CCRF-CEM leukemia and 95.4% in the experiment with MOLT-4 leukemia.
On to `COc1ccc(/C=N/NC(=O)Cn2c(-c3ccc(S(C)(=O)=O)cc3)nc3ccccc32)cc1`, for which the growth with HCT-15 colon was 98.8%; in the experiment with HT29 colon, 103%; with SNB-75 CNS, 101%; with SNB-19 CNS it was 100%; in the experiment on U251 CNS, 106%; with PC-3 prostate it was 93.2%. For the same compound, the growth in the experiment on SK-MEL-5 melanoma is 96.7%; in the experiment with UACC-62 melanoma, 90.8%; in the experiment on LOX IMVI melanoma, 114%; in the experiment with SK-MEL-28 melanoma, 102%; in the experiment with SK-MEL-2 melanoma, 107%; with EKVX NSCLC, 97%. The growth in the experiment with SN12C renal was 99.9%; in the experiment on UO-31 renal, 75.9%; in the experiment on TK-10 renal, 109%; in the experiment on ACHN renal, 105%; in the experiment with CAKI-1 renal it was 93%; in the experiment on A498 renal, 95%. The values for the growth with CCRF-CEM leukemia and with MOLT-4 leukemia were 106% and 141%, respectively.
Take `C=C1C(=O)O[C@@H]2C3C(=C(C)CC[C@@H]12)CC1O[C@]13C` (stereo not given in full): the growth in the experiment on HCT-15 colon is 50.4% [6.75 µM]; in the experiment with HT29 colon, 85.5% [6.75 µM]; with SNB-75 CNS it was 86.1% [6.75 µM]; in the experiment on SNB-19 CNS, 92.8% [6.75 µM]; in the experiment on U251 CNS it was 90.3% [6.75 µM]; in the experiment on PC-3 prostate, 85.2% [6.75 µM]. The growth is 55.6% [6.75 µM] in the experiment with SK-MEL-5 melanoma; 74.6% [6.75 µM] with UACC-62 melanoma; 51.8% [6.75 µM] in the experiment with LOX IMVI melanoma; 90.4% [6.75 µM] in the experiment with SK-MEL-28 melanoma; 90.4% [6.75 µM] in the experiment with SK-MEL-2 melanoma; 91.5% [6.75 µM] with EKVX NSCLC. Moreover, the growth with SN12C renal was 86.6% [6.75 µM]; with UO-31 renal, 54.5% [6.75 µM]; with TK-10 renal, 40.5% [6.75 µM]; in the experiment on ACHN renal, 73.2% [6.75 µM]; in the experiment on CAKI-1 renal, 90.1% [6.75 µM]; with A498 renal, 103% [6.75 µM]. In addition, the growth in the experiment with CCRF-CEM leukemia is 23.2% [6.75 µM]; in the experiment on MOLT-4 leukemia, 84% [6.75 µM].
